# Bioassay records from PubChem BioAssay.
# A selection: hits, their analogues and other compounds. The true share with any hit is near 2.5%.
# aSyn yeast inh: qHTS of alpha-syn Inhibitors; Yeast expressing alpha-synuclein, growth rescue, BacTiter-Glo, 24 h; Potency, µM (titrated, usually from 46.1 µM), most hits filed as activators; hit rate 0.14% among 370,000; AID 652106, 2013; further: nearly all actives have a fitted effect of over 65% in size
#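 Readout is rescue of growth in alpha-synuclein-expressing yeast, so inhibitors of toxicity appear as activators. Growth after 24 hr at 30 deg C in galactose medium is quantified by luminescence.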
# Mito fusion yeast: qHTS Assay for Small Molecule Inhibitors of Mitochondrial Division or Activators of Mitochondrial Fusion; S. cerevisiae fusion-defective mutant growth rescue, CellTiterGlo 48 h; Potency, µM (top dose mostly 46.1 µM), actives largely listed as activators; hit rate 0.23% among 320,000; further: nearly all actives have a fitted effect of over 45% in size
#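 Growth-rescue viability read-out: after 48 h at the non-permissive 37C in glycerol/ethanol YPEG, yeast mitochondrial fusion mutants are measured by CellTiterGlo luminescence; compounds (23 nl pinned per well) restoring growth score as division inhibitors or fusion activators.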
# TDP-43 yeast inh: qHTS of TDP-43 Inhibitors. Potency, µM (top dose mostly 46.1 µM), most hits filed as activators. TDP-43 expressing yeast growth rescue, BacTiter-Glo, 24 h. AID 652104, 2013. hit rate 1.8% among 410,000; further: nearly all actives have a fitted effect of over 50% in size
#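 Yeast cells expressing TDP-43 under galactose induction are exposed to compounds for 24 hr at 30 deg C. BacTiter-Glo luminescence measures growth, so protective compounds score as activators.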
# Akt phos inh: HTS Assay for Inhibitors of Akt Phophorylation: Primary Screen | Neuro2A IGF-stimulated pAkt S473 HTRF, 20 min; hits give low values | activity change, % for hits at 50 µM | hit rate 0.32% among 360,000 | AID 651550, 2012; in the data active means activity change below about -80%; inconclusive means mostly about -51% to -80%
#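 Single-point screen (50 µM final compound) in Neuro2A cells stimulated 20 min with 6 nM IGF at 37 deg C. After lysis, Ser473-phosphorylated Akt read by HTRF (ex 330 nm, em 615/665 nm) as the 665/615 ratio.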
# Apoferritin bind: qHTS Assay for Identification of Novel General Anesthetics. hit rate 0.074% among 350,000. apoferritin/1-aminoanthracene competitive binding, fluorescence. AID 485281, 2010. Potency, µM (top dose mostly 77.5 µM), most hits filed as inhibitors; further: nearly all actives have a fitted effect of over 20% in size
# Target sequence (P02791 2-175 limits assumed): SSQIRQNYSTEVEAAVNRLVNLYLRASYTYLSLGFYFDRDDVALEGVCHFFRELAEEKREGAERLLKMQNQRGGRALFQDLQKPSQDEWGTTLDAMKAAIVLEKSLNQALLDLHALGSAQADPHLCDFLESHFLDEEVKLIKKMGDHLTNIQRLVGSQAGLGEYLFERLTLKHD
#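 10 uM apoferritin + 50% sat. 1-AMA, PBS; cpd 10 min RT; Ex380/Em535 endpoint; normalized to free probe vs complex; 4-param Hill fit; propofol titration as pos. ctrl.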
# CCT chaperon mod: High-Throughput Screening for Modulators of Cytosolic Chaperonin Activity | AID 651819, 2012 | activity change, % (test concentration not listed), hits read low | hit rate 0.3% among 360,000 | purified chaperonin ATPase assay, HTRF ADP detection, 30 min; in the data active means activity change below about -30%
#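 First, chaperonin was dispensed at 40 nM or 20 nM final depending on batch activity. Next, compounds were pinned at 76 uM and ATP added at 10 uM. After 30 min at 37 °C, ADP detection reagents ran 30 min at ambient temperature.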
# Numbers stand for hits; . = inactive; ? = inconclusive; / = no result given; [ ] = remark or other dose. Unless noted, the call rests on the fitted dose curve; in most records, active means well fitted curve in the direction sought with a large enough effect; inconclusive means small, poorly fitted or top-dose-only effect, or another doubt; inactive means no such curve, though single readings can be large; an effect the other way counts as inactive or inconclusive.
SMILES,aSyn yeast inh,Mito fusion yeast,TDP-43 yeast inh,Akt phos inh,Apoferritin bind,CCT chaperon mod
O=[N+]([O-])c1ccc(/C=N/Nc2nc(N3CCCCCC3)nc(N3CCCCCC3)n2)o1,.,?,22.4µM,.,.,.
COc1ccc(N2CCN(CCCNC(=O)c3c(C)nn(-c4ccc(F)cc4)c3-n3cccc3)CC2)cc1,.,/,.,/,.,/
CCOC(=O)Cc1csc(NC(=O)Cc2ccccc2)n1,.,.,.,.,.,.
COc1cccc(NC(=O)Cn2c(=O)n(-c3cccc(OC)c3)c(=O)c3sc4ccccc4c32)c1,/,/,.,/,.,/
O=C(COc1cc(F)ccc1[N+](=O)[O-])NCCCc1ccccc1,.,.,13µM,.,.,.
COc1ccc(-c2nc3cc(C)ccn3c2NC(=O)c2cccc(F)c2)cc1,/,/,.,/,?,/
CSc1nc(-c2ccc(C)cc2)[nH]c1S(=O)(=O)c1ccccc1,.,.,.,-106%,.,.
COc1ccccc1NC(=O)CSC1=NC(=O)C(NC(C)=O)C(=O)N1 (centres undefined),.,.,.,.,.,.
COc1ccc(Nc2ncnc3c2nc2n3CCCC2)cc1Cl,/,/,13µM,/,.,/
Cc1cc(C)c(Cn2c(=O)n(CCCCCC(=O)NCc3ccc4c(c3)OCO4)c(=O)c3sccc32)c(C)c1,/,/,.,/,.,/
CCCCCCCCCCOc1cc(OCCCCCCCCCC)cc(N(CC(=O)O)CC(=O)O)c1,/,/,/,/,.,/
CC(C)(C)C(=O)CSc1n[nH]c(-c2ccccc2)n1,.,/,/,/,/,/
Cc1cccc(-c2nc(C)c(CCNC(=O)C(=O)Nc3ccc(C)c(C)c3)s2)c1,.,/,.,/,.,/
O=C1NC(=O)C(Cc2ccc(OCCN3COc4ccccc4C3=O)cc2)S1 (centres undefined),/,/,/,/,.,/
Cc1cc(C(=O)OCC(=O)NC2CCC(C)CC2)c(C)o1 (centres undefined),.,.,.,.,/,.
O=S(=O)(NCCc1csc(-c2ccc(C(F)(F)F)cc2)n1)c1ccc2c(c1)OCCO2,.,?,25µM,.,.,.
COc1ccc2ccccc2c1/C=N/Nc1cccc(C(=O)O)c1,.,.,20µM,.,.,.
O=C(COC(=O)c1ccc2c(c1[N+](=O)[O-])C(=O)c1ccccc1C2=O)NC1CC1,.,.,3.5µM,.,.,.
CCCCCc1ccc(C2=NNC(=O)CC2)cc1,.,.,13µM,.,?,.
O=C(Nc1cccnc1)c1ccc([N+](=O)[O-])s1,.,.,13µM,.,/,.
CC(=O)N1N=C(c2ccccc2)CC1c1cccc([N+](=O)[O-])c1 (centres undefined),.,.,12.6µM,.,.,.
O=C(c1ccccc1Cc1ccccc1)N1CCN(S(=O)(=O)c2ccccc2Br)CC1,?,?,12.6µM,.,/,.
Nc1ccc(/C=C/c2cc(Cl)nc3ccccc23)cc1,.,/,/,/,/,/
Cc1cc(C(=O)NC2CCC(C)CC2)c(C)o1 (centres undefined),?,.,13µM,.,.,.
CCCN1C(=O)/C(=C/c2ccc(C)s2)NC1=S,.,.,11µM,.,?,.
SMILES,aSyn yeast inh,Mito fusion yeast,TDP-43 yeast inh,Akt phos inh,Apoferritin bind,CCT chaperon mod
COc1ccc(CCNC(=S)NC(=O)c2ccccc2)cc1OC,.,.,.,.,?,.
COc1cc2c(NC3CCN(C)CC3)nc(N3CCCN(C)CC3)nc2cc1OCCCC(C)C,.,/,/,/,/,/
O=C(Nc1cccc2cccnc12)OCc1ccccc1,.,/,/,/,/,/
CC(C)(O)c1[nH]c2cc(C(F)(F)F)ccc2c1C(C)(C)O,.,.,35µM,.,.,.
COC(=O)N1C(=O)[C@@](Cc2ccccc2)(c2ccccc2)N1C(=O)OC,.,.,?,.,.,.
Cc1ccc(C(=O)c2cn(Cc3cccc(C)c3)c3nc(C)ccc3c2=O)cc1,/,/,20µM,/,?,/
CC(SC1=NS(=O)(=O)c2ccccc21)C(=O)O (centres undefined),.,/,/,/,/,/
CCOC(=O)C1CCN(C(=O)c2oc3ccc(S(=O)(=O)N4CC(C)CC(C)C4)cc3c2C)CC1 (centres undefined),.,.,.,-81.8%,.,.
Cc1cccc(C(=O)CC(=O)c2cc(Cl)ccc2O)c1,?,.,?,.,.,.
COc1ccc2c(-c3ccccc3)cc(SCC(=O)N(C)C)nc2c1,.,.,22µM,.,?,.
O=C(/C=C/c1cccs1)NC(=S)NNC(=O)c1ccccc1O,.,.,.,.,?,.
CCc1ccc(OCC(=O)Nc2ccc3c(c2)COC3=O)cc1,.,.,12.6µM,.,.,.
CCc1cccc(C)c1NC(=O)C(CC)n1ncn2c(cc3cc(C)ccc32)c1=O (centres undefined),/,/,.,/,.,/
CC(=O)Nc1ccc(S(=O)(=O)Nc2ccccc2C(=O)NCc2cccnc2)cc1,.,10µM,.,.,.,.
C=CCNC(=O)/C(=C\c1ccc(OC)cc1)NC(=O)c1ccc([N+](=O)[O-])cc1,.,.,.,.,.,-35
Cc1cc(C)c(NC(=O)CCC(=O)N2Cc3ccccc3Oc3ncccc32)c(C)c1,/,/,.,/,?,/
COc1ccccc1CN(C)CC(=O)Nc1cccc(S(=O)(=O)N2CCCCC2)c1,.,.,3.2µM,.,/,.
O=C(NC1CCN(Cc2ccccc2)CC1)c1ccccc1OCc1ccccc1,.,.,.,.,.,.
COc1cc2c(cc1OC)C(COc1ccc(F)cc1)N(C(=O)c1cccc(F)c1)CC2 (centres undefined),.,/,35.5µM,/,.,/
COc1ccccc1C1NC(c2ccc3c(c2)OCO3)=CC(c2ccccc2O)N1 (centres undefined),.,/,/,/,/,/
O=C(Nc1ccccc1-c1ccccc1)c1cnccn1,.,.,17.8µM,.,.,.
COc1ccc2c(C)cc(SCC(=O)NC3CCCC3)nc2c1,11µM,/,.,.,/,.
Cc1nn(-c2ccccc2)c(Cl)c1CN(C(=O)CCl)c1cccc2ccccc12,.,?,17.8µM,.,.,.
CCOC(=O)c1c(C)[nH]c(C)c1S(=O)(=O)N(C)CC(=O)Nc1ccc(C)c(N(C)C)c1,/,/,.,/,.,/
Cc1ccccc1NC(=O)Cn1c(SCC(=O)Nc2ccc(F)cc2)nc2ccccc21,/,/,.,/,.,/
SMILES,aSyn yeast inh,Mito fusion yeast,TDP-43 yeast inh,Akt phos inh,Apoferritin bind,CCT chaperon mod
O=C(NCc1ccc(F)cc1)c1c(O)nc2ccccn2c1=O,/,/,.,/,.,/
Nc1ccc2c(c1)-c1ccc(F)cc1C2=O,14.1µM,/,.,.,/,.
c1ccc(-c2nc(NC3CC3)nc(-n3ccnc3)n2)cc1,.,.,5µM,.,.,.
CC1(C)C(=O)OC(C(=O)c2ccccc2)C(C)(C)C1=O (centres undefined),.,.,.,.,8.9µM,.
Cc1cc(S(=O)(=O)NCCc2csc(-c3cccc(F)c3)n2)ccc1F,/,/,.,/,.,/
Cc1cccc2sc(N3CCN(C(=O)c4ccco4)CC3)nc12,/,/,11µM,/,.,/
COc1ccc(OC)c(NC(=O)c2c(NCc3ccc(OC)c(OC)c3)sc3c2CCC(C)C3)c1 (centres undefined),/,/,.,/,.,/
Cc1ccc2[nH]cc(C(c3ccccc3)c3ccc(Cl)s3)c2c1 (centres undefined),/,/,?,/,.,/
O=C(Cc1cccs1)NNC(=S)NC(=O)c1ccccc1,?,.,22µM,.,.,.
